Active and inactive are the calls of the source. The calls were made as follows: active = hit-call score of the fitted dose curve at least 0.9, where 1 is the maximum; inactive = score below 0.9.
read-out: Interferon-gamma inducible Protein 10 (IP10), CXCL10 (gene 3627); assay: BSK_BE3C_IP10: BioMAP Diversity Plus: BE3C Assay for Interferon-gamma inducible Protein 10 (IP10) Biomarker Activity (AID 2283034); settings: primary human bronchial epithelial cells; actives raise or lower the signal
Protocol: BSK_BE3C is a cell-based, multiplexed-readout assay that uses bronchial epithelial cell, a human lung primary cell, with measurements taken at 24 hours after chemical dosing in a 96-well plate.BSK_BE3C_IP10 is an assay component measured in the BSK_BE3C assay. It measures IP-10 antibody related to regulation of gene expression using ELISA technology.Data from the assay component BSK_BE3C_IP10 was analyzed into 1 assay endpoint. This assay endpoint, BSK_BE3C_IP10, was analyzed with bidirectional fitting relative to DMSO as the negative control and baseline of activity. Using a type of binding reporter, gain or loss-of-signal activity can be used to understand changes in the signaling as they relate to the gene CXCL10. Furthermore, this assay endpoint can be referred to as a primary readout, because this assay has produced multiple assay endpoints where this one serves a signaling function. To generalize the intended target to other relatable targets, this assay endpoint is annotated to the cytokine intended target family, where the subfamily is chemotactic factor.
The levels of cell surface (or secreted, indicated by the prefix "s") biomarker endpoints were measured by ELISA. Overt cytotoxicity to cells in confluent adherent cultures (all systems other than the BT system) was assessed by measuring total protein levels using sulforhodamine B (SRB) staining in parallel cultures at the time of biomarker measurements, indicated as SRB endpoints. For proliferation assays for adherent cell types, individual cell types are cultured at sub-confluence and relative cell numbers quantified by SRB staining at time points optimized for each system (48 h: 3C and CASM3C systems; 72 h: BT and HDF3CGF systems; 96 h: SAg system). SRB was performed by staining cells with 0.1% SRB after fixation with 10% TCA and reading wells at 560 nm.Viability and proliferation of PBMC (T cells) was quantified by Alamar Blue reduction for the SAg and BT systems. For PBMC viability (referred to as PBMC Cytotoxicity within the assay endpoint names), cells were plated (75,000/well in a 96-well plate) and then chemical samples added for 1 h before addition of activators, SEB and TSST-1 (20 ng/mL final concentration each). Cells were incubated for 90 h. Then, Alamar Blue (20 uL/well) (Invitrogen, Cat DAL1100) was added for 6 h, and the plates were read with a fluorescence microplate reader at 546/580 nm (excitation/emission). For PBMC proliferation, cells were plated and activated as above but incubated for only 16 h prior to addition of Alamar Blue. Plates were read after 6 h.

| Structure (SMILES) | AC50 | outcome |
| --- | --- | --- |
| CCCCC(CC)COC(=O)CC(C(=O)OCC(CC)CCCC)S(=O)(=O)O (stereo not given) | 7.16 µM (active) |  |
| NCCO |  | inactive |
| COc1ccc2c(c1)c(CC(=O)O)c(C)n2C(=O)c1ccc(Cl)cc1 |  | inactive |
| Cc1ccc2ncccc2c1 |  | inactive |
| c1cc(-c2ccncc2)ccn1 |  | inactive |
| O=c1c(O)c(-c2ccc(O)c(O)c2)oc2cc(O)cc(O)c12 |  | inactive |
| Cc1ccc(C(C)C)c(O)c1 |  | inactive |
| CCOC(=O)CCC(=O)OCC |  | inactive |
| CC(=O)C(C)=CC1C(C)=CCCC1(C)C (stereo not given) |  | inactive |
| Cc1ccc(C)c(C)c1 |  | inactive |
| CC(C)c1ccc(C(=O)N=C(N)N)cc1S(C)(=O)=O |  | inactive |
| FC(F)(F)C(F)(F)C(F)(F)C(F)(F)C(F)(F)C(F)(F)CCI |  | inactive |
| NCC1(Cc2noc(=O)[nH]2)CCCCC1 |  | inactive |
| CCOC(=O)C(C)(C)Oc1ccc(Cl)cc1 |  | inactive |
| CCCCCCC(=O)OCC |  | inactive |
| Cc1ccc(N(C)C)cc1 |  | inactive |
| NS(=O)(=O)c1cc2c(cc1Cl)NCNS2(=O)=O |  | inactive |
| Cc1oc(-c2ccccc2)nc1CCOc1cccc2c1ccn2CCC(=O)O | 26 µM (active) |  |
| CCc1c(C(=O)NN2CCCCC2)nn(-c2ccc(Cl)cc2Cl)c1-c1ccc(Br)cc1 | 24 µM (active) |  |
| O=C(OCCCCCOC(=O)c1ccccc1)c1ccccc1 |  | inactive |

| Structure (SMILES) | AC50 | outcome |
| --- | --- | --- |
| O=C(O)Cc1ccccc1Nc1c(Cl)cccc1Cl |  | inactive |
| C1CCC(SSC2CCCCC2)CC1 |  | inactive |
| Cc1c(C(=O)O)c(O)cc2c1C(=O)c1c(O)c([C@@H]3O[C@H](CO)[C@@H](O)[C@H](O)[C@H]3O)c(O)c(O)c1C2=O |  | inactive |
| CC(=O)OC/C=C(\C)CCC=C(C)C |  | inactive |
| COc1cc(-c2nc(NC(=O)c3cc4cc(C)cc(C)c4n3CC(=O)O)sc2CCC2CCCCC2)c(OC)cc1Cl | 1.3 µM (active) |  |
| CCCCCCCCCCCCCO | 29.7 µM (active) |  |
| CCCCCCCCCCCCCCCC |  | inactive |
| NC(=O)Cn1c(=O)cc(CCN2CCN(c3nccc4sccc34)CC2)c2ccc(F)cc21 |  | inactive |
| CCCCOC(=O)CCCCCCCCC(=O)OCCCC |  | inactive |
| COc1cc(C=O)ccc1O |  | inactive |
| CC(C)(C)c1cc(O)c(C(C)(C)C)cc1O |  | inactive |
| Nc1nc(N)c2nc(CNc3ccc(C(=O)N[C@@H](CCC(=O)O)C(=O)O)cc3)cnc2n1 |  | inactive |
| Cc1ccccc1Cl |  | inactive |
| O=C(N[C@@H](Cc1ccccc1)[C@@H](O)C(=O)N1C[C@@H](O)[C@@H](O)C1)c1cc2cc(Cl)ccc2[nH]1 |  | inactive |
| Cc1cccc([N+](=O)[O-])c1C |  | inactive |
| Cc1ccc(C)c(O)c1C |  | inactive |
| COCCOCCOC |  | inactive |
| CN1CCN(Cc2cc(-c3ccc4[nH]c(=O)oc4c3)co2)[C@@H](c2ccc(F)cc2)C1 |  | inactive |
| COCCOC[C@H](CC1(C(=O)NC2CCC(C(=O)O)CC2)CCCC1)C(=O)Oc1ccc2c(c1)CCC2 (stereo not given in full) |  | inactive |
| CCCCCC(=O)O |  | inactive |

Reference: PubChem BioAssay (EPA / NIEHS)
